Tau fibril FP = qHTS for Inhibitors of Tau Fibril Formation, Fluorescence Polarization. Microtubule-associated protein tau (Homo sapiens), P10636. 280,000 tested, 0.39% active. K18 P301L tau heparin fibrillization, Alexa594 FP, 6 h. Potency, µM (doses to about 57.7 µM), actives largely listed as inhibitors; further: nearly all actives have a fitted effect of over 55% in size
Target sequence (P10636 561-689 P618L limits assumed): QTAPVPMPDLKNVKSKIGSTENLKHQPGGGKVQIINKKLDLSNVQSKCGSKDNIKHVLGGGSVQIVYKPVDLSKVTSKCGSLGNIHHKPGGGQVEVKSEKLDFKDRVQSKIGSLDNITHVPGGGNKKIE
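Recombinant K18 P301L […], labeled with Alexa 594 at 0.24 uM over 15 uM unlabeled; heparin inducer 20 uM final; 37 C, 6 hr; FP endpoint.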
FBPA coupling cs = qHTS Assay for Inhibitors of Fructose-1,6-bisphosphate Aldolase from Giardia Lamblia: Coupling assay counterscreen; coupling enzyme system counterscreen, AmpLite Red fluorescence; activity change, negative = inhibition, % at 58.2 µM, hits read low; 290,000 tested, 0.67% active; AID 2472, 2010; in the data active means activity change below about -30%
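Compounds tested against the coupling enzymes alone at 57.5 uM final; readout was AmpLite Red fluorescence (525/598 nm) after 20 min at RT.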
Tau fibril ThT = qHTS for Inhibitors of Tau Fibril Formation, Thioflavin T Binding; recombinant tau K18 P301L, heparin-induced fibrillization, ThT fluorescence; AID 1460, 2008; Potency, µM (highest dose often 57.4 µM), hits mostly inhibitors; 270,000 tested, 2.1% active; Microtubule-associated protein tau (Homo sapiens), P10636; further: nearly all actives have a fitted effect of over 55% in size
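Fibril formation assay: tau K18 P301L at 15 uM with trace Alexa 594 label, heparin inducer 20 uM, pH 7 sodium acetate buffer, 37 C for 6 hr; endpoint ThT signal.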
Tau fluor counter = Counterscreen qHTS for Inhibitors of Tau Fibril Formation, Fluorescence Polarization. tau K18 P301L Alexa594 fluorescence, heparin fibrillization. Potency, µM (doses to about 57.7 µM). 280,000 tested, 0.93% active. AID 1463, 2008; further: nearly all actives have a fitted effect of over 55% in size
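Human tau K18 P301L (15 uM unlabeled, 0.24 uM Alexa 594-labeled) in 100 mM sodium acetate pH 7 with 20 uM heparin, 6 hr at 37 C. ThT 30 uM added, 1 hr ambient; Alexa 594 FP and total fluorescence read at 555/632 nm.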
Numbers stand for hits; [ ] = another dose, or the depositor's remark. This is a sample that favours compounds with a hit; in the whole collection about 2.7% have one here. Unless noted, the call rests on the fitted dose curve; in most records, active means well fitted curve in the direction sought with a large enough effect; inconclusive means small, poorly fitted or top-dose-only effect, or another doubt; inactive means no such curve, though single readings can be large; an effect the other way counts as inactive or inconclusive.

Screening C[C@@]1(O)C(O)[C@@H](CO)O[C@H]1n1cnc2c(NC3CCCC3)nc(Cl)nc21 (stereo partly drawn) returned Tau fibril FP inactive, FBPA coupling cs inactive, Tau fibril ThT inactive and Tau fluor counter inactive.
`COc1cc(C2CC(=O)c3c([nH]c(C(=O)OCc4ccc(C)cc4)c3C)C2)cc(OC)c1OC` (stereo not drawn) gave Tau fibril FP inactive, Tau fibril ThT inactive and Tau fluor counter inactive.
`COC(=O)Oc1nsnc1N1CCOCC1` gave Tau fibril FP inconclusive, FBPA coupling cs inactive, Tau fibril ThT inconclusive and Tau fluor counter inactive.
Screening CC(=O)NC(c1ccc([N+](=O)[O-])cc1)c1c(O)ccc2ccccc12 (stereo not drawn) returned Tau fibril FP inactive, FBPA coupling cs inactive, Tau fibril ThT inactive and Tau fluor counter inactive.
For Oc1c(Cl)cc(Cl)c2c1NCCC2 the results were Tau fibril FP inconclusive, FBPA coupling cs -48, Tau fibril ThT 14µM and Tau fluor counter inconclusive.
Oc1ccccc1Nc1nc(NCc2ccco2)c2ccccc2n1 was read as Tau fibril FP inactive, FBPA coupling cs inactive, Tau fibril ThT inconclusive and Tau fluor counter 17.8µM[quencher].
For O=C(COc1ccccc1)NCCc1csc(-c2cccc(F)c2)n1 the results were Tau fibril FP inactive, Tau fibril ThT inactive and Tau fluor counter inactive.
`Nc1c(C(=O)Nc2ccc(Cl)cc2F)sc2nc(-c3cccs3)ccc12` gave Tau fibril FP inactive, Tau fibril ThT inconclusive and Tau fluor counter 2.2µM[quencher].
Screening CCOC(=O)C1=C(CSc2nc3c(cc2C#N)CN(C)CC3)OC(N)=C(C#N)C1c1ccncc1 (stereo not drawn) returned Tau fibril FP inconclusive, FBPA coupling cs inactive, Tau fibril ThT inconclusive and Tau fluor counter inactive.
`COc1ccccc1Nc1c2c(nc3ccc(NC(=O)c4cccc(F)c4)cc13)CCCC2` gave Tau fibril FP inactive, Tau fibril ThT inconclusive and Tau fluor counter inconclusive.
Screening Oc1ccccc1-c1nnc(-c2ccc(C(F)(F)F)cc2)o1 returned Tau fibril FP inactive, FBPA coupling cs inactive, Tau fibril ThT inactive and Tau fluor counter inactive.
Screening Cc1cccc(N2CC(C(=O)Nc3nnc(SCC(=O)Nc4cc(C)on4)s3)CC2=O)c1 (stereo not drawn) returned Tau fibril FP inactive, FBPA coupling cs -44, Tau fibril ThT inactive and Tau fluor counter inactive.
CN(C)c1ccc(N=C/C=C2\N(C)c3ccccc3C2(C)C)cc1 was read as Tau fibril FP inactive, FBPA coupling cs inactive, Tau fibril ThT 5.01µM and Tau fluor counter inconclusive.
NC(=O)CC1Nc2cccc3cccc(c23)NC1=O (stereo not drawn) was read as Tau fibril FP inactive, FBPA coupling cs inactive, Tau fibril ThT inactive and Tau fluor counter inactive.
Screening CC(=O)Nc1ccc(NC(=O)Nc2sc3nc4n(c(=O)c3c2C)CCC(C)CC4)cc1 (stereo not drawn) returned Tau fibril FP inactive, Tau fibril ThT inconclusive and Tau fluor counter inconclusive.
For NNC(=O)CN1C(c2cccc(Cl)c2)=Nc2ccc(Br)cc2C1c1ccccc1 (stereo not drawn) the results were Tau fibril FP inactive, FBPA coupling cs inactive, Tau fibril ThT inactive and Tau fluor counter inactive.
For COC(=O)N/N=C/c1cc(N=Nc2ccccc2)ccc1O the results were Tau fibril FP inactive, FBPA coupling cs inactive, Tau fibril ThT 1.12µM and Tau fluor counter inconclusive.
For N=C1/C(=C/c2ccc(-c3cccc(C(=O)O)c3)o2)C(=O)N=C2SC(CC(=O)N3CCOCC3)=NN12 the results were FBPA coupling cs inactive.
COc1ccc(NC(=O)C2(c3cccs3)CCOCC2)cc1Cl was read as Tau fibril FP inactive, Tau fibril ThT inactive and Tau fluor counter inactive.
For COc1ccc2[nH]cc(CCNc3ccnc(-c4ccc(C(=O)N(C)C)cc4)n3)c2c1 the results were FBPA coupling cs inactive.
`Cc1noc(NS(=O)(=O)c2ccc(NC(=O)COc3ccccc3Br)cc2)c1C` gave Tau fibril FP inactive, Tau fibril ThT inactive and Tau fluor counter inactive.
For CCCCCC#CC[C@@H](O)/C=C/C=C/C=C\[C@@H](O)CCCC(=O)O the results were Tau fibril FP inactive, FBPA coupling cs inactive, Tau fibril ThT inactive and Tau fluor counter inactive.
Screening CN(CCNC(=O)CCNC(=O)Cn1ccc2ccccc2c1=O)Cc1ccccc1 returned Tau fibril FP 22µM, FBPA coupling cs inactive, Tau fibril ThT inactive and Tau fluor counter 16µM[quencher].
`O=[N+]([O-])c1ccccc1-c1ccc(C(=S)N2CCCCC2)o1` gave Tau fibril FP inactive, FBPA coupling cs inactive, Tau fibril ThT inconclusive and Tau fluor counter inconclusive.
`c1ccc(-c2cnc(CSc3nnc4ccccn34)o2)cc1` gave Tau fibril FP inactive, FBPA coupling cs -37, Tau fibril ThT inactive and Tau fluor counter inactive.
Screening Cc1ccc(S(=O)(=O)NCCC(=O)Nc2ccc(Cl)c(Cl)c2)cc1C returned Tau fibril FP 14µM, FBPA coupling cs inactive, Tau fibril ThT inactive and Tau fluor counter inconclusive.
Clc1ccccc1CN1CCc2nc(N3CCN(c4ncccn4)CC3)ncc2C1 was read as Tau fibril FP inactive, Tau fibril ThT inconclusive and Tau fluor counter inactive.
`O=S(=O)(Nc1cccc2ncccc12)c1cccs1` gave Tau fibril FP inactive, FBPA coupling cs -38, Tau fibril ThT inactive and Tau fluor counter inactive.
For CC1CCN(S(=O)(=O)c2ccc3c4c2CC(=O)N4CC(C)S3)CC1 (stereo not drawn) the results were FBPA coupling cs -33.1.
Screening O=C(COC(=O)c1ccc2c(c1[N+](=O)[O-])C(=O)c1ccccc1C2=O)NC1CC1 returned Tau fibril FP inactive, FBPA coupling cs -33, Tau fibril ThT 10µM and Tau fluor counter inconclusive.
Screening COc1ccc(NC(=O)Nc2ccc(F)cc2)c(C)c1 returned Tau fibril FP inactive, FBPA coupling cs inactive, Tau fibril ThT inactive and Tau fluor counter inactive.
For COc1ccc(NC(=S)Nc2ccc3nccnc3c2)cc1 the results were Tau fibril FP inactive, FBPA coupling cs -38.0, Tau fibril ThT inconclusive and Tau fluor counter inactive.
Screening Cn1c2c(c(=O)n(C)c1=O)C(c1ccccc1F)C(C#N)=C(N)O2 (stereo not drawn) returned Tau fibril FP inconclusive, FBPA coupling cs inactive, Tau fibril ThT 20µM and Tau fluor counter inactive.
O=C1c2ccccc2C(=O)c2c(NCCCN(CCO)CCO)cccc21 was read as Tau fibril FP inactive, FBPA coupling cs inactive, Tau fibril ThT 14.1µM and Tau fluor counter inconclusive.
`COc1ccc(OC)c(NC(=O)c2nnn(CC(=O)Nc3ccc(C(C)C)cc3)c2N)c1` gave Tau fibril FP inactive, Tau fibril ThT inconclusive and Tau fluor counter 14µM[quencher].
`CCOC(=O)c1ccc(NC(=O)c2nc[nH]c2C(=O)N[C@@H](Cc2ccccc2)C(=O)OC(C)(C)C)cc1` gave Tau fibril FP inconclusive, FBPA coupling cs inactive, Tau fibril ThT inconclusive and Tau fluor counter inconclusive.
Screening CCc1cccc(C)c1NC(=O)C(CC)n1ncn2c(cc3cc(C)ccc32)c1=O (stereo not drawn) returned Tau fibril FP inactive, Tau fibril ThT inactive and Tau fluor counter inactive.
For COc1ccc(Cl)cc1NC(=O)c1nnn(CC(=O)Nc2ccc(OC)c(OC)c2)c1N the results were FBPA coupling cs inactive.

Screens as filed in PubChem BioAssay.
